High-throughput results from PubChem.
In the library only some 18% were active in any assay of this set; here they are far more common.
RORgamma inh: ROR gamma (mouse) transcription inhibition. 5.4% of 310,000 active. Drosophila S2 Gal4-RORgamma UAS-luciferase reporter, 20 h. Potency, µM (top dose mostly 53.6 µM), for inactives: at the highest dose activity change, negative = inhibition, most hits filed as inhibitors. P51450; further: potency means the concentration at half of the fitted maximal effect; nearly all actives have a fitted effect of over 60% in size
Target sequence (P51450 whole entry, looked up, the tested form may be a part): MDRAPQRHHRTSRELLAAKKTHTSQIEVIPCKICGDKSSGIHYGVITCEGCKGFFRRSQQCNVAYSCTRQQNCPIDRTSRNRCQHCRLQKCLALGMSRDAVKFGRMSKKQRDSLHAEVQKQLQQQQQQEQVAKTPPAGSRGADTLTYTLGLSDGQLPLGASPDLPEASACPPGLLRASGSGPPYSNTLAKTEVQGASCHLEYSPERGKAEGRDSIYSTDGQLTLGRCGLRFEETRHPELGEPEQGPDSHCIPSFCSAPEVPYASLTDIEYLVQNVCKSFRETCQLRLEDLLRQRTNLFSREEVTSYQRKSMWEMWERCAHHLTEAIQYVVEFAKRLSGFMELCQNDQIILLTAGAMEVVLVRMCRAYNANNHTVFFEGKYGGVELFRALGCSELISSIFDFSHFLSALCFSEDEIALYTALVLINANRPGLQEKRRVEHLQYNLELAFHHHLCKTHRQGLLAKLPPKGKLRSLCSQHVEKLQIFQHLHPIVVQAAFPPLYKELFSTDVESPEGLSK
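Read-out: Photinus luciferase luminescence; inhibitors lower reporter signal. Insect Schneider cells with Gal4-ROR gamma fusion under metallothionein promoter, UAS reporter; 700 uM final copper sulfate induction, 20 hr, ambient temperature.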
TDP1 cell noCPT: qHTS for Inhibitors of human tyrosyl-DNA phosphodiesterase 1 (TDP1): qHTS in cells in absence of CPT; 15% of 420,000 active; AID 686978, 2013; DT40 Tdp1-/- hTDP1 cells, no CPT, ATP luminescence, 48 h; Potency, µM (top dose mostly 46.2 µM), without a hit: at the highest dose activity change, negative = growth inhibition, usual class: inhibitors; further: potency means the concentration at half of the fitted maximal effect; nearly all actives have a fitted effect of over 55% in size
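Seeded 400 DT40-hTDP1 cells/well (vehicle DMSO, no 20 nM CPT); pinned compounds; ≥48 hr at 37 °C; CellTiter-Glo luminescence as viability measure.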
LDHA block: blocks human lactate dehydrogenase A; P00338; purified LDHA, NADH/diaphorase-resazurin fluorescence; hits give low values; activity change, % (values are at about 110 or 230 µM); 0.15% of 480,000 active; AID 1347041; in the data active means activity change below about -30%; inconclusive means mostly about -25% to -30%;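 further: plate controls were DMSO wells for no effect and wells without enzyme for full effect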
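Enzyme activity of human lactate dehydrogenase 5 (2 nM; 0.06 mM NADH, 0.2 mM pyruvate, 5 min, RT) is measured via a resazurin/diaphorase fluorescence readout of residual NADH.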
DT40 TDP1 CPT: growth inhibition of DT40 Tdp1-/-;hTDP1 cells with camptothecin (screen for TDP1 inhibitors). Potency, µM (highest dose often 46.2 µM), without a hit: top-dose activity change, negative = growth inhibition, actives largely listed as inhibitors. chicken DT40 Tdp1-/-;hTDP1 cells + 20 nM CPT, ATP luminescence, 48 h. AID 686979. 12% of 420,000 active; further: potency means the concentration at half of the fitted maximal effect; nearly all actives have a fitted effect of over 55% in size
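Chicken DT40 Tdp1-/- cells complemented with human TDP1, 400 cells/well, exposed to compounds plus 20 nM camptothecin for at least 48 h at 37 C; viability read as ATP content by CellTiter-Glo luminescence.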
Gal4-VP16 FLuc: Gal4-VP16 reporter inhibition counter-screen. Drosophila S2 Gal4-VP16 UAS-luciferase, luminescence, 20 h. Potency, µM (top dose mostly 53.6 µM), without a hit: top-dose activity, negative = inhibition, usual class: inhibitors. 3.5% of 310,000 active;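 further: Gal4-VP16 expression switched on by copper sulfate through the metallothionein promoter; potency means the concentration at half of the fitted maximal effect; nearly all actives have a fitted effect of over 50% in size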
IL1B secr inh: inflammasome signaling inhibition, IL-1 beta readout; THP-1 LPS/ATP IL-1B secretion, AlphaLISA, 16 h; hits give low values; AID 743279; activity change, % at 57.5 µM; 4.7% of 360,000 active; in the data active means activity change below about -50%; inconclusive means mostly about -30% to -49%
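THP-1 cells pretreated 1 hr with compounds (up to 57.5 uM final), then stimulated with LPS (250 ng/mL final) plus ATP (1.25 mM final); secreted IL-1B measured by AlphaLISA after 16 hr, decreased signal indicating inhibition.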
* marks the source's active call; other numbers are inactive results; ? = inconclusive; . = not tested or not shown; [ ] = dose if it differs, or a comment. Unless noted, the call rests on the fitted dose curve; in most records, active means well fitted curve in the direction sought with a large enough effect; inconclusive means small, poorly fitted or top-dose-only effect, or another doubt; inactive means no such curve, though single readings can be large; an effect the other way counts as inactive or inconclusive. Unless noted, on the % scale 0 is the no-effect control and ±100 the full control effect.

SMILES	RORgamma inh	TDP1 cell noCPT	LDHA block	DT40 TDP1 CPT	Gal4-VP16 FLuc	IL1B secr inh
CC1(C(=O)Nc2nccs2)CCN1C(=O)CC(c1ccccc1)c1ccccc1 (stereo not given)	.	21µM*	0	16µM*	.	12
CC1Cc2ccccc2N1C(=O)CSc1nc2ccccc2s1 (stereo not given)	16%	?	-1	?	-8%	-16
Cc1[nH]c2ccccc2c1C(=O)CSc1nnnn1C1CC1	.	.	12	.	.	.
Cc1ccc(-c2nnc(SCC(=O)CC(=O)Nc3ccccc3)n2-c2ccccc2)cc1	3.5µM*	-1%	0	-3%	?	-17
CCN1CCc2c(sc(NC(=O)Cc3ccccc3)c2C(=O)OC)C1	0%	?	-11	12µM*	1%	?
Fc1ccc(-c2nnc(-n3nnc4ccccc43)c3ccccc23)cc1	.	12µM*	-10	?	.	-21
CCOC(=O)C1CCN(CC(=O)Nc2cc(S(=O)(=O)N3CCOCC3)ccc2C)CC1	-31%	-20%	-16	13%	3%	-17
Cc1ccc(-n2nnnc2SCC(=O)N(Cc2ccco2)C2=CCCCC2)cc1C	.	.	10	.	.	.
Cc1sc(NC(=O)C2C3CCC(C3)C2C(=O)O)c(C(N)=O)c1-c1ccc(C(C)(C)C)cc1 (stereo not given)	?	12µM*	-2	?	14%	-2
COc1ccc(-n2cc(C#N)c(=O)n(Cc3ccc(F)cc3)c2=O)cc1	23%	15µM*	-4	21µM*	-7%	32
COc1ccccc1CNC(=O)CCC1N=C2c3ccccc3N=C(SCC(=O)NCCc3ccccc3)N2C1=O (stereo not given)	.	-28%	7	-25%	.	.
Clc1cccc[n+]1CCCCCC[n+]1ccccc1Cl	.	-98%	.	35µM*	.	.
CCC1CN(S(=O)(=O)c2cc(-c3cc(C)no3)ccc2C)c2cc(Cl)ccc2O1 (stereo not given)	.	23µM*	4	13µM*	.	.
Cn1nc(CC(=O)NCc2ccccc2CN2CCCCC2)c2ccccc2c1=O	.	.	4	.	.	.
COc1ccc(OC)c(NC(=O)c2sc3nc4c(cc3c2N)CCCCCC4)c1	.	?	5	?	.	.
Cc1ccccc1Nc1c(-c2ccc(N3CCOCC3)cc2)nc2cnccn12	-17%	?	3	-19%	11%	-27
CCc1nnc(NC(=O)c2ccc(S(=O)(=O)N(C)c3ccccc3)cc2)o1	0.45µM*	4.6µM*	2	12µM*	0.56µM*	34
CCOc1ccc(CCNC(=O)c2cccs2)cc1OCC	.	?	-15	-5%	.	0
Cc1ccc(C)c(N2CCN(C(=O)CCS(=O)(=O)c3cc4c5c(c3)CCN5C(=O)CC4)CC2)c1	.	.	-2	.	.	.
O=C(NCC1CCCO1)c1ccc([N+](=O)[O-])o1 (stereo not given)	-39%	-8%	1	?	-16%	?
O=S(=O)(c1ccccc1)N1CCN(c2ncnc3scc(-c4ccccc4)c23)CC1	20%	?	-9	16µM*	-10%	-4
CCN1CCN(c2ccc(NC(=O)c3cccc(NC(=O)c4cccs4)c3)cc2)CC1	.	.	6	.	.	.
COc1ccc(N2C(=O)N(Cc3ccc(C)cc3)c3ccccc3S2(=O)=O)cc1	5%	?	-12	?	-1%	9
COc1ccc(CNC(=O)C(C)Cl)cc1 (stereo not given)	.	.	-1	.	.	.
CC1(Cc2ccccc2C#N)C(=O)Nc2cc(-c3ccccc3Cl)ccc21 (stereo not given)	.	?	-2	23µM*	.	-20
SMILES	RORgamma inh	TDP1 cell noCPT	LDHA block	DT40 TDP1 CPT	Gal4-VP16 FLuc	IL1B secr inh
COC(=O)C1=C(CCc2ccccc2)NC(=O)NC1c1ccc(Cl)cc1 (stereo not given)	.	?	0	?	.	-52*
Cc1ccc(-c2csc(NC(=O)CN3CCOCC3)n2)cc1	-30%	16µM*	0	16µM*	23%	16
CS(=O)(=O)N1CCC(C(=O)Nc2cc(C(F)(F)F)ccc2Cl)CC1	0%	1%	0	-3%	-2%	-3
Cc1cccc(NC(=O)CSc2nc(C)c(CC(=O)c3ccc(Br)cc3)c(C)c2C#N)c1C	2%	15µM*	-9	13µM*	-1%	58
COc1ccc(/C=N\NC(=O)c2ccccc2F)cc1COc1ccc(F)cc1F	16µM*	2.6µM*	1	2.6µM*	20µM*	66
CN(C)Cc1ccc(CNC(=O)c2nccnc2N)cc1	.	.	0	.	.	.
COc1ccc(N2CCN(Cc3cc(=O)c(OCC(=O)Nc4ccccc4)co3)CC2)cc1	.	?	-2	?	.	20
Fc1ccc(-n2cc(CNCCc3ccccn3)c(-c3ccccc3Cl)n2)cc1	?	7.3µM*	2	9.2µM*	3%	-74*
CN(Cc1ccccc1)c1oc(-c2ccco2)nc1C#N	-7%	-15%	-4	-1%	13%	-71*
CSc1cccc(NC(=O)CCc2ncc(-c3c(F)cccc3F)o2)c1	.	.	3	.	.	.
COC(=O)Cn1c(Br)nc2c1c(=O)n(C)c(=O)n2C	.	.	-35*	.	.	.
O=C(CSc1nc2ccccc2c(=O)n1CC1CCCCC1)N1CCOCC1	-10%	?	-3	?	1%	-24
O=C(Nc1ccc(Br)c2ccccc12)c1ccc2ccccc2c1O	?	8.2µM*	-4	8.2µM*	?	-51*
CS(=O)(=O)N1CCN(c2ccc(NC(=S)NC(=O)c3cccs3)cc2)CC1	6%	14%	-7	-9%	-12%	-6
COCCNc1nnc(SCc2coc(-c3ccccc3)n2)s1	.	.	-14	.	.	.
CC1Sc2ccc(S(=O)(=O)CCC(=O)N3CCN(c4cccc(Cl)c4)CC3)cc2NC1=O (stereo not given)	24%	7.3µM*	3	13µM*	?	0
COc1cc(OC)c(NC(=O)N2CCc3c(sc4c3CCCC4)C2c2ccccc2)cc1Cl (stereo not given)	.	21µM*	-9	?	.	.
COc1ccc(NC(=O)c2nnn(Cc3ccccc3C)c2N)c(OC)c1	.	6.5µM*	-6	-28%	.	.
O=C(/C=C/c1cnc2ccccc2n1)NCc1ccccc1	.	.	14	.	.	.
CC1C(=O)N(Cc2cn(CCC3OCCCO3)nn2)CCS(=O)(=O)N1Cc1ccc(-c2ccc(Cl)cc2)cc1 (stereo not given)	.	6.5µM*	3	12µM*	.	-7
Fc1ccc(N/N=C/C(Br)=C/c2ccccc2)c(F)c1	.	.	7	.	.	.
CN(Cc1nccs1)C(=O)c1cc(COc2cccc3cnccc23)on1	-34%	10µM*	1	7.3µM*	13µM*	-15
CCc1ccc(-n2c(N3CCN(c4cccc(Cl)c4)CC3)nc3ccccc3c2=O)cc1	.	8.2µM*	-5	6.5µM*	.	.
O=C(Nc1ccccc1C(=O)OCC(=O)N1CCCC1=O)c1ccco1	.	.	3	.	.	.
